# Reference: PubChem BioAssay
# Records with an inconclusive call do not appear. Calls of active or inactive are those of the source.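 How the source made its calls, unless noted: active means percent response above 42, roughly 3 SD of non-fluorescent test compounds; inactive means the rest.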
# What was measured:
# [1] = yeast TOR pathway RPL19A-GFP modulators, primary screen, cell-based, S. cerevisiae, multiplex flow cytometry (AID 1862; in the data active means percent of DMSO control GFP below about 86%;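 further: lower values mimic rapamycin by blocking the RPL19A rise seen in DMSO cells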); settings: S. cerevisiae RPL19A-GFP strain, flow cytometry fluorescence, 3 h; at 10 µM; stronger effect = lower value
# [2] = modulators of MEP2-GFP levels in yeast, primary screen, S. cerevisiae, multiplex flow cytometry (AID 1867;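 active means GFP response, as percent of the DMSO control, above the screen-wide mean plus 3 SD, about 139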;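 further: median GFP channel fluorescence of barcode-gated MEP2-GFP cells measured by flow cytometry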); settings: S. cerevisiae MEP2-GFP strain, 3 h, at 10 µM, stronger effect = higher value, 100% means same as DMSO wells
# [3] = modulators of CIT2-GFP expression in yeast, primary screen, S. cerevisiae, GFP fusion, multiplex flow cytometry (AID 1870;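 active means percent response above a set limit, the screen-wide mean plus 3 SD, cut at about 130% in these data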;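 further: barcoded CIT2-GFP strain pooled with four other GFP strains with rapamycin as positive control; median GFP fluorescence per well over plate mean of DMSO wells so 100% = DMSO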); settings: 3 h, at 10 µM, stronger effect = higher value
# [4] = modulators of LAP4-GFP expression in yeast, primary screen, S. cerevisiae, multiplex flow cytometry (AID 1873;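 active means GFP signal, as percent of the solvent control, above the screen mean plus 3 SD, about 149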); settings: 3 h, at 10 µM, stronger effect = higher value
# [5] = modulators of AGP1-GFP expression in yeast TOR pathway, primary screen, cell-based, multiplex flow cytometry, S. cerevisiae (AID 1887;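 active means GFP signal above the screen-wide mean plus 3 SD, that is over about 124.5% of the solvent control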;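 further: AGP1-GFP fusion strain of S. cerevisiae within a five-strain barcoded multiplex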); settings: 3 h, at 10 µM, stronger effect = higher value
# [6] = inhibitors of CD8+ T cell-vesicle binding, pilot screen, LFA-1/ICAM-1 modulator project, MLPCN validation set, flow cytometry (AID 2523;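 active means response below a set limit, under 55% cells CD8-positive and vesicle-bound, and CD8 cells' 90th-percentile brightness under 279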;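 on vesicle binding response: mean PE anti-B7-1 fluorescence of CD8+ cells relative to row control; 100% = QL9-loaded vesicles with DMSO vehicle in the same plate row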); settings: 2C mouse CD8+ T cells, at 7 µM, stronger effect = lower value; double positive events: measured here: CD8+/vesicle+ event percentage
# [7] = molecular target: Integrin beta-1 (Homo sapiens) + Integrin alpha-4 (Homo sapiens) (UniProt P13612+P05556); assay: inhibition of HUTS-21 binding to VLA-4, pilot screen, VLA-4 allosteric modulator project, U937 cells, HUTS-21 mAb, flow cytometry, validation set (AID 2674;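 active means inhibition above 50%, about 3 SD of the validation set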;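 further: antibody binding induced by the VLA-4 ligand LDV present at three times its Kd; 0% = LDV ligand with antibody and no compound and 100% = antibody without LDV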); settings: HUTS-21 LIBS mAb binding, at 6.7 µM, stronger effect = higher value, binding induced by LDV ligand
# Chain of Integrin beta-1 (Homo sapiens) + Integrin alpha-4 (Homo sapiens) (P05556 whole entry, looked up): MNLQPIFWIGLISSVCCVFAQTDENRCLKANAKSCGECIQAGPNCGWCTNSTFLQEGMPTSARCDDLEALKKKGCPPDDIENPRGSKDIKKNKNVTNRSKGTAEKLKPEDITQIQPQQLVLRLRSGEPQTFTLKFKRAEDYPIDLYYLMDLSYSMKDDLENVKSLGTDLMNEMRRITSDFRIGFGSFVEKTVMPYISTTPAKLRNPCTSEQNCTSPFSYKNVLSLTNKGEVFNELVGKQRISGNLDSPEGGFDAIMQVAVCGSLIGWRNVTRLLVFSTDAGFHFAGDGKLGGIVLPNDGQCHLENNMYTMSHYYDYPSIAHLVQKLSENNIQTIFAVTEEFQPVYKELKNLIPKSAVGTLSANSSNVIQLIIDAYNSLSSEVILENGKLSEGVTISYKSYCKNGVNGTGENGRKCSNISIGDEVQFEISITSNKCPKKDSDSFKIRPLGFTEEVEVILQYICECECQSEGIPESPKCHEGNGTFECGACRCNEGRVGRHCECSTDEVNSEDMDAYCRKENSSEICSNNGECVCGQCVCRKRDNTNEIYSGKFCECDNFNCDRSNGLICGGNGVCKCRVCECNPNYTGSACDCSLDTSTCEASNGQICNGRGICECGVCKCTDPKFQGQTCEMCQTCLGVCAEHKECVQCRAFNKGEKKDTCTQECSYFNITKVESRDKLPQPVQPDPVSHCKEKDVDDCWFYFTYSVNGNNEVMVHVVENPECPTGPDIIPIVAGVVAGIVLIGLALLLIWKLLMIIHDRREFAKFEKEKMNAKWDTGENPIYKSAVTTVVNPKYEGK
# Chain of Integrin beta-1 (Homo sapiens) + Integrin alpha-4 (Homo sapiens) (P13612 whole entry, looked up): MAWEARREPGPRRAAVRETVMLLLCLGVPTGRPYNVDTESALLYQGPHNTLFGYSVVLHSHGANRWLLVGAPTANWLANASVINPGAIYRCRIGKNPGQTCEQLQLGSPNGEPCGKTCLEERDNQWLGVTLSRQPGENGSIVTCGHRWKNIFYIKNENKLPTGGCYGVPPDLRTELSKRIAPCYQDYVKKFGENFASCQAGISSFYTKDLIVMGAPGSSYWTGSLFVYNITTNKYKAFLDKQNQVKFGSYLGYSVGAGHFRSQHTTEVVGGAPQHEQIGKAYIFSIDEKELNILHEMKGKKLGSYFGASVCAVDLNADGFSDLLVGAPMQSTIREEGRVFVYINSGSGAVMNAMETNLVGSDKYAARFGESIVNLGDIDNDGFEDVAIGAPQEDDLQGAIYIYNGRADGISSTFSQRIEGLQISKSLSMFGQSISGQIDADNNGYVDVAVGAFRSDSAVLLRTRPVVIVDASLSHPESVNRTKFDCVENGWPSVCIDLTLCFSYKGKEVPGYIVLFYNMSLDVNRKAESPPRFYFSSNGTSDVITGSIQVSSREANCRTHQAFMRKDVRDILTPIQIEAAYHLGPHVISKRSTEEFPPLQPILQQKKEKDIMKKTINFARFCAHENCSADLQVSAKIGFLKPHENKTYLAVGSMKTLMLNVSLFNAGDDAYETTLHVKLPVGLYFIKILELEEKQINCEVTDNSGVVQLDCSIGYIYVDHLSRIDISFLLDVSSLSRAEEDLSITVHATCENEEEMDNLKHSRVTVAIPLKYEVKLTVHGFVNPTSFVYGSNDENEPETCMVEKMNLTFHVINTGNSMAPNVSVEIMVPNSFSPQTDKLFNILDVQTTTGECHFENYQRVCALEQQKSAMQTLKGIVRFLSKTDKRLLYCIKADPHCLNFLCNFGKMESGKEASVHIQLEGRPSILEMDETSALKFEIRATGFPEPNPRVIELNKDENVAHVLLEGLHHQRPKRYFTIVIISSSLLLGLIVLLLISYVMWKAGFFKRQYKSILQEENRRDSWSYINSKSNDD
# [8] = superoxide lowering in aged yeast cells, pilot screen, validation compound set (AID 2706;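 active means superoxide response below 65% of plate, a cut near 3 SD across the whole screen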;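 further: yeast exposed to compound for one week at 30 degrees C before staining; 100% = mean of all compound wells on the same plate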); settings: S. cerevisiae aging, superoxide DHE fluorescence; at 10 µM; stronger effect = lower value
# [9] = molecular target: Beta-adrenergic receptor kinase 1 (Homo sapiens) (UniProt P25098); assay: GRK2 binders displacing RNA aptamer, biochemical, validation, human GRK2, bead flow cytometry (AID 488806;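 active means aptamer binding inhibition above 30%, about 3 SD of noise from non-fluorescent compounds; inactive means inhibition at or below 30%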); settings: bead-bound GRK2, FAM-aptamer displacement, at 10 µM, stronger effect = higher value
# Chain of Beta-adrenergic receptor kinase 1 (Homo sapiens) (P25098 whole entry, looked up): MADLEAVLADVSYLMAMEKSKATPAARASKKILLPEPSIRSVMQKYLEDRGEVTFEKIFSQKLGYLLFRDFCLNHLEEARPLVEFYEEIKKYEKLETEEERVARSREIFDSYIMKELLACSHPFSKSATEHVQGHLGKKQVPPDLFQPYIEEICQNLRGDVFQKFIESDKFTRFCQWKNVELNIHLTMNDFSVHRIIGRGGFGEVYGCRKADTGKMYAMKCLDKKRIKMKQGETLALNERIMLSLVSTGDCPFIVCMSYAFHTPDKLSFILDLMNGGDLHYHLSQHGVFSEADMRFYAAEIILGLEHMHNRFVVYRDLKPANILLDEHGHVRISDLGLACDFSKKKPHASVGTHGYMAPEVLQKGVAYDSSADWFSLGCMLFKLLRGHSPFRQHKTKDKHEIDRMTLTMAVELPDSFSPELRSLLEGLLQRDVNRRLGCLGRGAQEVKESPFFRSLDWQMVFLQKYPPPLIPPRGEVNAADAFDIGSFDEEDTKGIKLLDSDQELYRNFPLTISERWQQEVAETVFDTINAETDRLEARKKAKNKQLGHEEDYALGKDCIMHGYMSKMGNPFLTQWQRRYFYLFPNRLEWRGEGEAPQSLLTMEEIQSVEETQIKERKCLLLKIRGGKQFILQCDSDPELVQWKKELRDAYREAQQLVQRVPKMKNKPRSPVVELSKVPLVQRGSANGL
# [10] = molecular target: Beta-2 adrenergic receptor (Homo sapiens) (UniProt P07550); assay: beta2AR agonists driving receptor internalization, pilot screen, cell-based, FAP fluorogen, flow cytometry, validation set (AID 504459); settings: Am2.2-beta2AR cells, FAP surface receptor flow cytometry; at 10 µM; stronger effect = higher value;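 further: agonist-driven loss of surface beta2AR via internalization measured by FAP dye flow cytometry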
# Chain of Beta-2 adrenergic receptor (Homo sapiens) (P07550 whole entry, looked up): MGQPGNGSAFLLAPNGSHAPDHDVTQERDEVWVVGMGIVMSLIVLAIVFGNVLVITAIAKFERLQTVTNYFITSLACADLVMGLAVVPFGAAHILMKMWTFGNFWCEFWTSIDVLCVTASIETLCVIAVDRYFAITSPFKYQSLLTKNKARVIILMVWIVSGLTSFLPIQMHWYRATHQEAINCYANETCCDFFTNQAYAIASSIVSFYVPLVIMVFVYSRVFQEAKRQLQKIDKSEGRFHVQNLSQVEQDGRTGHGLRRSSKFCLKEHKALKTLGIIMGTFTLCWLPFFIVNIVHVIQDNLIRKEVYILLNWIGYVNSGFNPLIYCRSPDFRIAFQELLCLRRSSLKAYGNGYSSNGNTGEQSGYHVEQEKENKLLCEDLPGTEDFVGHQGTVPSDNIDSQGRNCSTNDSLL
# [11] = molecular target: AP-2 complex subunit beta (Homo sapiens) (UniProt P63010); assay: inhibitors of arrestin peptide binding to AP2, pilot screen, biochemical, validation set, GST-AP2 beads, flow cytometry (AID 504541;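 active means inhibition above 54%, about 3 SD of non-fluorescent compounds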;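 further: AP2 carries R879A mutation and is captured from E. coli lysate; bead-bound FITC arrestin peptide fluorescence measuring arrestin peptide binding to AP2; 0% = DMSO wells and 100% = excess unlabeled arrestin peptide control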); settings: FITC arrestin peptide, at 10 µM, stronger effect = higher value, AP2 beta2 appendage fragment, R879A mutant
# Chain of AP-2 complex subunit beta (Homo sapiens) (P63010 whole entry, looked up, the tested form may be a part, one chain of several): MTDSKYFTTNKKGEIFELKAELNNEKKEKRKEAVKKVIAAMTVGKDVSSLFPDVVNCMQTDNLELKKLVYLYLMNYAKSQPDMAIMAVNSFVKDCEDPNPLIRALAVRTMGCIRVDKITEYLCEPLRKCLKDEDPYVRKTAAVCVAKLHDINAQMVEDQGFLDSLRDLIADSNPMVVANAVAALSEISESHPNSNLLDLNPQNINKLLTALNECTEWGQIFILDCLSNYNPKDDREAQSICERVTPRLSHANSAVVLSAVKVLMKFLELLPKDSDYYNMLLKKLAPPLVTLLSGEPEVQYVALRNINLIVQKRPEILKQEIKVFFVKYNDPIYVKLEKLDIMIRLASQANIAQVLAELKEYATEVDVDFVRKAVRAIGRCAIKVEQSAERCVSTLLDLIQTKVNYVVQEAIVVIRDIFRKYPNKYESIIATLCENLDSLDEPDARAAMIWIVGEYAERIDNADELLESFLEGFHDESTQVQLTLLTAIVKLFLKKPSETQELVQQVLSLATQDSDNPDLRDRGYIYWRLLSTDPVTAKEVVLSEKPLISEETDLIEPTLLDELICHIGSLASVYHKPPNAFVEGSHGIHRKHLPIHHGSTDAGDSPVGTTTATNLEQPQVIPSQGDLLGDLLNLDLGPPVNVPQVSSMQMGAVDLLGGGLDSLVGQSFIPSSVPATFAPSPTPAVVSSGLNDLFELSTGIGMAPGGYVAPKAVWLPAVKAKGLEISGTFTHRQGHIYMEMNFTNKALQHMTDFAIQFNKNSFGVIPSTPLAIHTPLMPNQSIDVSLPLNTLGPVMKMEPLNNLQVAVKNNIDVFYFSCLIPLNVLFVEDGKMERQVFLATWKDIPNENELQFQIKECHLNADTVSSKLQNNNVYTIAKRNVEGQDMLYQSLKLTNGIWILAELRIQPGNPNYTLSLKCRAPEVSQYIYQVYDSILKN
# [12] = yeast V-ATPase proton transport modulators, S. cerevisiae, pHLuorin, HTS validation (AID 504600; in the data active means response above about 15%;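 further: plate controls were DMSO for no effect and reference compound for full effect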); settings: S. cerevisiae pHLuorin cytosolic pH, at 10 µM, stronger effect = higher value
# [13] = system: anti-desmoglein-3 scFv antibody binding to human DSG3; assay: inhibitors of anti-DSG3 scFv binding to DSG3, pilot screen, biochemical, validation compound set, bead-based, flow cytometry (AID 588368;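 active means binding below the plate cutoff, the plate median minus 3 SD, with a reading above zero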;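 further: signal is the median channel fluorescence of bead-bound GFP antibody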); settings: Protein G beads, DSG3-Fc, scFv-GFP binding, at 10 µM, stronger effect = lower value
# [14] = inhibitors of fungal efflux pumps CDR1, CDR2, MDR1, pilot screen, validation compound set, multiplex, phenotypic (AID 588506;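 active means efflux inhibition above 0.42, the validation set average plus 4 SD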;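 further: Nile Red retained in cells so higher fluorescence means more efflux inhibition; 0 = negative control wells and 1 = enniatin B 25 µM full block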); settings: S. cerevisiae pump-expressing triplex, Nile Red efflux flow cytometry; at 10 µM; stronger effect = higher value; the pumps come from Candida albicans
# [15] = molecular target: ATP-binding cassette sub-family B member 6 (Homo sapiens) (UniProt Q9NP58); assay: ABCB6 transporter inhibitors, pilot screen, K562-ABCB6 cells, flow cytometry, validation set (AID 588550;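 active means inhibition above the screen-wide mean plus 3 SD, about 51%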;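 further: 0% = DMSO wells and 100% = benzethonium chloride 70 µM positive control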); settings: K562-ABCB6 porphyrin accumulation, 1 h, at 10 µM, stronger effect = higher value
# Chain of ATP-binding cassette sub-family B member 6 (Homo sapiens) (Q9NP58 whole entry, looked up): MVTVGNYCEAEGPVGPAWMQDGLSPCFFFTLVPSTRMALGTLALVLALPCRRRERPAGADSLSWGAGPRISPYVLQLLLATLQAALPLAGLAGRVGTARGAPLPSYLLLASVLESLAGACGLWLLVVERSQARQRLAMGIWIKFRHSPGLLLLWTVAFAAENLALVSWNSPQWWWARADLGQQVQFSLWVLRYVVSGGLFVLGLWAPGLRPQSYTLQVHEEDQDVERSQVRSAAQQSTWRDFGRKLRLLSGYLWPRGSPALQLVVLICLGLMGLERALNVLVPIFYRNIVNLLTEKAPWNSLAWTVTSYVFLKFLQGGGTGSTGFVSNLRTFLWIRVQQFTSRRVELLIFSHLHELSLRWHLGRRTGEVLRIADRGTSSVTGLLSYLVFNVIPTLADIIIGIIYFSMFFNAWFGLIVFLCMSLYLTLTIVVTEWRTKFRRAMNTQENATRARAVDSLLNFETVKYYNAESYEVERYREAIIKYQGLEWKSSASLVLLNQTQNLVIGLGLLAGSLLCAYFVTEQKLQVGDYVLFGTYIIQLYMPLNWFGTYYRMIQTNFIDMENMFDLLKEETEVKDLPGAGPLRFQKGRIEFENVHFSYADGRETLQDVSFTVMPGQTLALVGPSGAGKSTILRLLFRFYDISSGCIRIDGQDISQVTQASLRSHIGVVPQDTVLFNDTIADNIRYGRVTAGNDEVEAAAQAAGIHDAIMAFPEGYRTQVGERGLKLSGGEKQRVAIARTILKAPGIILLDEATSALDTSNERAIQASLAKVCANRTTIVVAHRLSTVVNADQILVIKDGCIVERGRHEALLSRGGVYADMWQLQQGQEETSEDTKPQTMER
# [16] = promoters of myeloid differentiation in arrested cells, primary screen, cell-based, GFP/MAC1 double positive, flow cytometry, validation set (AID 588685;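 active means differentiation response of at least 50%, scaled between solvent and reference control, from cells with both markers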;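 further: compound exposure lasts four days before antibody staining and flow analysis; 0% = DMSO wells and 100% = 5 µM fulvestrant positive control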); settings: ER-HoxA9 marrow cells, stronger effect = higher value, normalized: vehicle 0, fulvestrant 100
Compound,percent of DMSO control GFP [1],GFP response vs DMSO [2],percent response of DMSO control [3],GFP response vs DMSO [4],"GFP response, % of DMSO [5]",double positive events [6],vesicle binding response [6],inhibition [7],superoxide response (% of plate) [8],aptamer binding inhibition [9],response [10],inhibition [11],response [12],binding (% of control) [13],efflux inhibition (fraction of control) [14],inhibition [15],differentiation response [16]
COc1ccc(NC(=O)C2OC3OC(C)(C)OC3C3OC(C)(C)OC23)cc1 (stereo not given),98.9% (inactive),98.6% (inactive),98.3% (inactive),106% (inactive),119% (inactive),63.5%,203% (inactive),13.4% (inactive),103% (inactive),5% (inactive),-8.79% (inactive),-12.6% (inactive),1.13% (inactive),106% (inactive),-0.04 (inactive),5% (inactive),0.92% (inactive)
CCOc1ccc(NC2OC(C)C(O)C(O)C2O)c([N+](=O)[O-])c1 (stereo not given),101% (inactive),104% (inactive),97.8% (inactive),95.3% (inactive),102% (inactive),62.7%,4580% (inactive),-4.6% (inactive),102% (inactive),2% (inactive),5.64% (inactive),-9.73% (inactive),2.76% (inactive),94.8% (inactive),-0.01 (inactive),-10% (inactive),-2.69% (inactive)
CCOCC(=O)Nc1ccccc1C(=O)N1CCOCC1,97% (inactive),130% (inactive),114% (inactive),88.6% (inactive),87.7% (inactive),67.2%,182% (inactive),-2.27% (inactive),96.8% (inactive),6% (inactive),2.34% (inactive),14.3% (inactive),-3.44% (inactive),100% (inactive),0.23 (inactive),,0% (inactive)
COc1ccc(-c2c3c(=O)n(C)c(=O)n(C)c3cn2C2CCCCC2)cc1,95.2% (inactive),109% (inactive),88.2% (inactive),113% (inactive),92.6% (inactive),58.5%,132% (inactive),-14.1% (inactive),106% (inactive),-1% (inactive),14.9% (inactive),1.05% (inactive),2.1% (inactive),95.5% (inactive),0.05 (inactive),9% (inactive),-16.8% (inactive)
COc1cc2[nH]c3c(=O)n(CCN4CCOCC4)cnc3c2cc1OC,101% (inactive),96.3% (inactive),101% (inactive),101% (inactive),99.4% (inactive),60.3%,172% (inactive),-7.25% (inactive),98.5% (inactive),3% (inactive),-0.47% (inactive),13.5% (inactive),-1.31% (inactive),102% (inactive),-0.17 (inactive),5% (inactive),4% (inactive)
COc1c(O)ccc2c1CN1CCc3cc4c(cc3C1C2)OCO4 (stereo not given),107% (inactive),112% (inactive),93.9% (inactive),130% (inactive),103% (inactive),61.6%,157% (inactive),,92.6% (inactive),1% (inactive),24.6% (inactive),30.3% (inactive),-1.39% (inactive),99.7% (inactive),0.66 (active),-25% (inactive),23.2% (inactive)
